# Laboratory results taken from PubChem BioAssay AID1347414 (National Center for Advancing Translational Sciences (NCATS), 2020).
# Records with an inconclusive call do not appear. Active and inactive are the calls of the source. The call rests on the fitted dose curve; in most records, active means well fitted inhibition curve with a large enough effect; inconclusive means small, poorly fitted or top-dose-only effect; inactive means no such curve, though single readings can be large or run the other way.
# Experiment: qHTS to identify inhibitors of the type 1 interferon - major histocompatibility complex class I in skeletal muscle: Secondary screen by immunofluorescence; further: nearly all actives have a fitted effect of over 70% in size
# Conditions: C25cl48 myoblasts, IFN-b induced HLA-ABC immunofluorescence, 24 h; series mostly up to 49.8 µM
# In short: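 HLA-ABC immunofluorescence, with nuclear and cell-body stains, was quantified by laser scanning cytometry. Read-out followed 24 h of IFN-beta (4.0 ng/ml) stimulation of C25cl48 human myoblasts with compounds titrated 1:3 over 11 points from 50 uM, with ruxolitinib as inhibitor control.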
# Potency means the concentration at half of the fitted maximal effect.
row,SMILES,Potency
1,CCN(CC)Cc1ccc2cc(COC(=O)Nc3ccc(C(=O)NO)cc3)ccc2c1,258 nM (active)
2,c1cc(Nc2cc(C3CC3)[nH]n2)nc(Nc2ccc3nc[nH]c3c2)n1,647 nM (active)
3,CCCOc1ccc2nc(NC(=O)OC)[nH]c2c1,inactive
4,CN(Cc1ccc(/C=C/C(=O)NO)cc1)CC12CC3CC(CC(C3)C1)C2,72.6 nM (active)
5,CC(C)c1cnn2c(NCc3ccccc3)cc(N[C@@H](CO)[C@H](O)CO)nc12,914 nM (active)
6,Nc1ccccc1NC(=O)c1ccc(CNc2nccc(-c3cccnc3)n2)cc1,3240 nM (active)
7,COc1cccc2c1C(=O)c1c(O)c3c(c(O)c1C2=O)C[C@@](O)(/C(CO)=N/NC(=O)CCCCCN1C(=O)C=CC1=O)C[C@@H]3O[C@H]1C[C@H](N)[C@H](O)[C@H](C)O1,1020 nM (active)
8,COC(=O)Nc1nc2ccc(C(=O)c3ccc(F)cc3)cc2[nH]1,inactive
9,Cc1cc(O)c(-c2ccc([C@@H](C)CN)cc2)c2c1[nH]c(=O)c1sccc12,18.2 nM (active)
10,CC(C)(C)CC(=O)OCC(=O)[C@@]1(O)CC[C@H]2[C@@H]3CCC4=CC(=O)C=C[C@]4(C)[C@H]3[C@@H](O)C[C@@]21C,inactive
11,CC(C)c1c2cc(-c3ccnc(NC4CCC(NC5CCOCC5)CC4)n3)ccc2nn1C (configuration not stated),145 nM (active)
12,N#CC[C@H](C1CCCC1)n1cc(-c2ncnc3[nH]ccc23)cn1,458 nM (active)
13,O=C(CCCCCCC(=O)Nc1ccccc1)NO,914 nM (active)
14,COc1ccc(CNc2nc(N(CCO)CCO)nc3c2ncn3C(C)C)cc1,8140 nM (active)
15,Fc1cccc(-n2cnc3c(NCc4nc5c(F)c(F)ccc5[nH]4)nc(N4CCOCC4)nc32)c1,289 nM (active)
16,CC(=O)[C@]1(O)Cc2c(O)c3c(c(O)c2[C@@H](O[C@H]2C[C@H](N)[C@H](O)[C@H](C)O2)C1)C(=O)c1ccccc1C3=O,230 nM (active)
17,CN1CCN(c2cccc(Nc3nc4c(-c5ccc(S(C)(=O)=O)cc5)cccn4n3)c2)CC1,1820 nM (active)
18,CC(C)CC(=O)Nc1n[nH]c2c1CN(C(=O)C1CCN(C)CC1)C2(C)C,230 nM (active)
19,COc1cccc2nc(-c3cccs3)nc(NN3C(=O)C=C(C)C3=O)c12,1820 nM (active)

row,SMILES,Potency
1,C[C@]12C=CC(=O)C=C1CC[C@H]1[C@@H]3C[C@@H](O)[C@](O)(C(=O)CO)[C@@]3(C)C[C@H](O)[C@@]12F,inactive
2,Cc1ncsc1-c1ccc([C@H](C)NC(=O)[C@@H]2C[C@@H](O)CN2C(=O)[C@@H](NC(=O)COCCCOCCNC(=O)C[C@@H]2N=C(c3ccc(Cl)cc3)c3c(sc(C)c3C)-n3c(C)nnc32)C(C)(C)C)cc1,145 nM (active)
3,COc1cccc2c1C(=O)c1c(O)c3c(c(O)c1C2=O)C[C@@](O)(C(C)=O)C[C@@H]3O[C@H]1C[C@H](N)[C@H](O)[C@H](C)O1,458 nM (active)
4,OC1CCC(Oc2cccc3cnc(Nc4ccc5nc[nH]c5c4)nc23)CC1 (configuration not stated),1020 nM (active)
5,CC(=O)Nc1ccc([C@H](C)C(=O)Nc2ncc(C(C)C)s2)cc1,1620 nM (active)
6,O=C(Nc1cn[nH]c1-c1nc2ccc(CN3CCOCC3)cc2[nH]1)NC1CC1,2890 nM (active)
7,CN1CCC(c2c(O)cc(O)c3c(=O)cc(-c4ccccc4Cl)oc23)C1CO (configuration not stated),408 nM (active)
8,O=C(/C=C/c1cccc(S(=O)(=O)Nc2ccccc2)c1)NO,514 nM (active)
9,CN(C)Cc1c(C(=O)NCCOc2ccc(C(=O)NO)cc2)oc2ccccc12,162 nM (active)
10,O=C1Nc2ccccc2C1(c1ccc(O)cc1)c1ccc(O)cc1,inactive
11,CCc1c(-c2ccccc2C)nc2c(C#N)c[nH]n2c1=O,inactive
12,CC(=O)NCC(=O)N1[C@@H]2CC[C@H]1c1ccc(Nc3ncc(C(F)(F)F)c(NC4CCC4)n3)cc12,14500 nM (active)
13,CC(/C=C/C(=O)NO)=C\[C@@H](C)C(=O)c1ccc(N(C)C)cc1,204 nM (active)
14,CN(C)C/C=C/C(=O)Nc1ccc(C(=O)N2CCC[C@@H](Nc3ncc(Cl)c(-c4c[nH]c5ccccc45)n3)C2)cc1,230 nM (active)
15,O=C(/C=C/C#Cc1cccc(NS(=O)(=O)c2ccccc2)c1)NO,1450 nM (active)
16,C=C1C(=O)O[C@@H]2[C@H]3O[C@]3(C)CC/C=C(\C)CC[C@@H]12,7260 nM (active)
17,CCN1CCN(Cc2ccc(NC(=O)Nc3ccc(Oc4cc(NC)ncn4)cc3)cc2C(F)(F)F)CC1,1620 nM (active)
18,C/C=C1\NC(=O)[C@H]2CSSCCC=C[C@H](CC(=O)N[C@H](C(C)C)C(=O)N2)OC(=O)[C@H](C(C)C)NC1=O,5.8 nM (active)
